# Data reported in paper PMC11062922 (Nature Chemical Biology, 2023).
# Read-outs that look alike come from different tables or passages of the source.
# Key:
# Design in all cases: species or system human, MV4-11 + K-562 + COLO205 + SK-N-BE2 + OVCAR-8
# [1] = system: PDXK; conditions: read-out: apparent Kd, n = 1
# [2] = system: NQO2; conditions: read-out: apparent Kd, n = 1
# [3] = system: MAP2K2; conditions: read-out: apparent Kd, n = 1
# [4] = system: MAP2K1; conditions: read-out: apparent Kd, n = 1
# [5] = system: NLK; conditions: read-out: apparent Kd, n = 1
# [6] = system: TGFBR2; conditions: read-out: apparent Kd; compound concentrations:100 nM and 1000 nM (sheet 'Samples'); n = 1
# [7] = system: T1, DJA1; conditions: read-out: apparent Kd, n = 1
# T1 construct: gene DNAJA1
# [8] = system: PIK3CD; conditions: read-out: apparent Kd, n = 1
# [9] = system: EPHB2; conditions: read-out: apparent Kd; compound concentrations: 100 nM and 1000 nM (sheet 'Samples'), CATDS: 3.4039918374270103E-2; n = 1
# [10] = system: MAPK9; conditions: read-out: apparent Kd, n = 1
# [11] = system: PDGFRB; conditions: read-out: apparent Kd; compound concentrations:100 nM and 1000 nM (sheet 'Samples'); n = 1
# [12] = system: CSNK1D; conditions: read-out: apparent Kd, n = 1
# [13] = system: CSNK1A1; conditions: read-out: apparent Kd; compound concentrations:100 nM and 1000 nM (sheet 'Samples'); n = 1
# [14] = system: MAPKAPK2; conditions: read-out: apparent Kd; compound concentrations:100 nM and 1000 nM (sheet 'Samples'); n = 1
# [15] = system: MAP4K5; conditions: read-out: apparent Kd; compound concentrations:100 nM and 1000 nM (sheet 'Samples'); n = 1
# [16] = compound concentrations:100 nM and 1000 nM (sheet 'Samples')
smiles,measurement,setting,value
Cn1cc(C2=C(c3cn(CCCN/C(N)=N/[N+](=O)[O-])c4ccccc34)C(=O)NC2=O)c2ccccc21 [RO0318161-000],potency estimated from few doses,"[1]; compound concentrations: 100 nM and 1000 nM (sheet 'Samples'), CATDS: 0.37249947882966999",866 nM
Cn1cc(C2=C(c3ccccc3[N+](=O)[O-])C(=O)NC2=O)c2ccccc21 [RO0317753-000],potency estimated from few doses,"[2]; compound concentrations: 100 nM and 1000 nM (sheet 'Samples'), CATDS: 7.9210826703434503E-2",1280 nM
same,potency estimated from few doses,"[1]; compound concentrations: 100 nM and 1000 nM (sheet 'Samples'), CATDS: 8.6520417055061499E-2",907 nM
COc1ccc(COc2ccc(Cc3cnc(N)nc3N)cc2OC)cc1 [GW632580X],potency estimated from few doses,[3]; [16],1630 nM
CC(=O)Nc1ccc2c(C3=C(c4cn(C)c5ccccc45)C(=O)NC3=O)cn(C)c2c1 [RO0317596-000],potency estimated from few doses,"[2]; compound concentrations: 100 nM and 1000 nM (sheet 'Samples'), CATDS: 0.111698981376187",1590 nM
same,potency estimated from few doses,"[1]; compound concentrations: 100 nM and 1000 nM (sheet 'Samples'), CATDS: 0.18147743783192199",554 nM
COc1ccc(Nc2nccc(N3CCC(NC(=O)Nc4cccc(OC)c4)C3)n2)cc1 (stereo not shown) [GSK1379742A],potency estimated from few doses,"[4]; compound concentrations: 100 nM and 1000 nM (sheet 'Samples'), CATDS: 0.105548477944527",2400 nM
same,potency estimated from few doses,"[3]; compound concentrations: 100 nM and 1000 nM (sheet 'Samples'), CATDS: 0.114470387989454",1980 nM
COc1ccc(C2=C(Nc3cccc(O)c3)C(=O)NC2=O)cc1 [SB-390766],potency estimated from few doses,[5]; [16],2210 nM
same,potency estimated from few doses,[6],2030 nM
COc1cc(F)c(F)c(F)c1C(=O)c1cnc(NC2CCN(S(C)(=O)=O)CC2)nc1N [RO4600703-000],potency estimated from few doses,[2]; [16],426 nM
same,potency estimated from few doses,[1]; [16],501 nM
CS(=O)(=O)c1ccc(-c2nc3n(c2-c2ccncc2)CCC3)cc1 [SKF-105942],potency estimated from few doses,"[7]; compound concentrations: 100 nM and 1000 nM (sheet 'Samples'), CATDS: 0.12627731400414099",1700 nM
same,potency estimated from few doses,"[2]; compound concentrations: 100 nM and 1000 nM (sheet 'Samples'), CATDS: 0.142598499620046",1270 nM
same,potency estimated from few doses,"[8]; compound concentrations: 100 nM and 1000 nM (sheet 'Samples'), CATDS: 0.51073942178012399",141 nM
Cn1cc(C2=C(c3cn(CCCCCO)c4ccccc34)C(=O)NC2=O)c2ccccc21 [RO0318053-000],potency estimated from few doses,"[2]; compound concentrations: 100 nM and 1000 nM (sheet 'Samples'), CATDS: 9.2585577918862794E-2",959 nM
same,potency estimated from few doses,"[1]; compound concentrations: 100 nM and 1000 nM (sheet 'Samples'), CATDS: 0.25573485461169798",60.4 nM
NC(=O)c1cccnc1COc1cc(-c2ccc(N3CCOCC3)nc2)cc2ncccc12 [BI01125081],potency estimated from few doses,[7]; [16],1430 nM
same,potency estimated from few doses,[1]; [16],1680 nM
same,potency estimated from few doses,[8]; [16],126 nM
same,potency estimated from few doses,[6],1310 nM
COc1ccc(C2=C(c3cn(C)c4ccccc34)C(=O)NC2=O)cc1OC [RO3206363-000],potency estimated from few doses,"[7]; compound concentrations: 100 nM and 1000 nM (sheet 'Samples'), CATDS: 3.2513241063347201E-2",1710 nM
same,potency estimated from few doses,[9],1430 nM
same,potency estimated from few doses,"[10]; compound concentrations: 100 nM and 1000 nM (sheet 'Samples'), CATDS: 8.8329407260920895E-2",133 nM
same,potency estimated from few doses,"[2]; compound concentrations: 100 nM and 1000 nM (sheet 'Samples'), CATDS: 4.2100406306544602E-2",722 nM
same,potency estimated from few doses,"[8]; compound concentrations: 100 nM and 1000 nM (sheet 'Samples'), CATDS: 0.47573299908292999",9.3 nM
COc1cc(N2CCN(C(C)C)CC2)ccc1Nc1nc(Nc2cccc(F)c2C(=O)O)c2cc[nH]c2n1 [GSK1819799A],potency estimated from few doses,"[7]; compound concentrations: 100 nM and 1000 nM (sheet 'Samples'), CATDS: 4.1353934999492699E-2",2220 nM
same,potency estimated from few doses,"[4]; compound concentrations: 100 nM and 1000 nM (sheet 'Samples'), CATDS: 4.3561445001152499E-2",1870 nM
same,potency estimated from few doses,"[10]; compound concentrations: 100 nM and 1000 nM (sheet 'Samples'), CATDS: 0.24378772023950801",74.5 nM
Cc1ccc(CC(=O)N2CCc3cc(-c4cn(C)c5ncnc(N)c45)ccc32)cc1 [GSK2634758A],potency estimated from few doses,"[7]; compound concentrations: 100 nM and 1000 nM (sheet 'Samples'), CATDS: 0.16738098836047199",1400 nM
same,potency estimated from few doses,"[2]; compound concentrations: 100 nM and 1000 nM (sheet 'Samples'), CATDS: 0.188092935593722",1120 nM
same,potency estimated from few doses,"[1]; compound concentrations: 100 nM and 1000 nM (sheet 'Samples'), CATDS: 0.16794834883854801",1390 nM
CCS(=O)(=O)c1ccc(OC)c(Nc2ncc(-c3cccc(F)c3)o2)c1 [GW621970X_KCGS],potency estimated from few doses,[11],1960 nM
Cc1ccc(NC(=O)c2ccc(Cl)cc2)cc1-c1ccc(C(=O)Nc2ccncc2)cc1 [GSK1398467A],potency estimated from few doses,"[12]; compound concentrations: 100 nM and 1000 nM (sheet 'Samples'), CATDS: 0.16187565637937301",2020 nM
COc1ccc(-c2nn3ncccc3c2-c2ccnc(Nc3ccc4c(c3)OCCO4)n2)cc1 [GW827106X],potency estimated from few doses,"[12]; compound concentrations: 100 nM and 1000 nM (sheet 'Samples'), CATDS: 4.1816048723515499E-2",2430 nM
same,potency estimated from few doses,"[10]; compound concentrations: 100 nM and 1000 nM (sheet 'Samples'), CATDS: 4.4079434043462103E-2",2070 nM
same,potency estimated from few doses,"[5]; compound concentrations: 100 nM and 1000 nM (sheet 'Samples'), CATDS: 4.4703419918465902E-2",1990 nM
Cc1[nH]nc2c1N=C(c1ccccc1Cl)c1cc([N+](=O)[O-])ccc1N2 [RO0274406-000],potency estimated from few doses,"[1]; compound concentrations: 100 nM and 1000 nM (sheet 'Samples'), CATDS: 8.1891234484878103E-2",832 nM
Fc1cccc(COc2ccc(Nc3ncncc3C#Cc3ccccc3)cc2Cl)c1 [GW651576X],potency estimated from few doses,"[7]; compound concentrations: 100 nM and 1000 nM (sheet 'Samples'), CATDS: 6.6379654075199995E-2",1040 nM
same,potency estimated from few doses,"[4]; compound concentrations: 100 nM and 1000 nM (sheet 'Samples'), CATDS: 4.57330679966748E-2",2200 nM
same,potency estimated from few doses,"[3]; compound concentrations: 100 nM and 1000 nM (sheet 'Samples'), CATDS: 5.7439305981691703E-2",1350 nM
Fc1ccc(-c2ncn(C3CCNCC3)c2-c2ccnc(Oc3ccc4c(c3)OCO4)n2)cc1 [SB-250715],potency estimated from few doses,[13],1300 nM
same,potency estimated from few doses,[12]; [16],271 nM
same,potency estimated from few doses,[4]; [16],1050 nM
same,potency estimated from few doses,[3]; [16],1560 nM
same,potency estimated from few doses,[10]; [16],1260 nM
same,potency estimated from few doses,[14],4.25 nM
Cl.Oc1ccc2ncnc(Nc3ccc(OCc4ccccc4)cc3)c2c1 [GI262866A],potency estimated from few doses,[1]; [16],506 nM
COc1cc2ncn(-c3cc(O[C@H](C)c4ccccc4Cl)c(C(N)=O)s3)c2cc1OC [GSK237701A],potency estimated from few doses,[15],1160 nM
COc1ccccc1-c1cc(/C=C2\C(=O)Nc3ncc(Br)cc32)cc(Br)c1O [GW442130X],potency estimated from few doses,[13],1780 nM
same,potency estimated from few doses,[4]; [16],1650 nM
same,potency estimated from few doses,[3]; [16],1580 nM
